NS1 function inh: influenza NS1 inhibition; Potency, µM (top dose mostly 46.1 µM), for the others: at the top dose activity, positive = more growth; AID 2326; hit rate 0.4% among 270,000; calls by dose curve; also: potency is read from the fitted curve at half-maximal effect; actives are rising curves; nearly all actives have a fitted effect of over 50% in size
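S. cerevisiae expressing influenza A NS1, grown in glucose, washed, then diluted 1:100 into pH 6.0 -URA galactose medium with 23 nl compound. Growth recovery read as OD600; NS1-free strain serves as control.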
Pf growth 96h: inhibits malaria parasite growth, 96 h; P. falciparum luciferase reporter growth, 96 h; Potency, µM (top dose mostly 28.7 µM), inactives show at the highest dose activity change, negative = inhibition, usual class: inhibitors; hit rate 6.9% among 320,000; also: potency is read from the fitted curve at half-maximal effect; % is scaled to controls: 0 for no effect and ±100 for the full control effect
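Compounds incubated with erythrocytes infected by luciferase-expressing P. falciparum (2% hematocrit, 0.05% parasitemia final) for 96 hours, 37 C in 5% CO2. Growth inhibition scored as decreased luciferase luminescence.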
Shiga toxin inh: Shiga toxin inhibition; AID 2315; hit rate 9.2% among 290,000; inhibition, % at 38.7 µM; Vero cells, Shiga toxin protein synthesis inhibition reporter; in the data active = inhibition mostly above about 28%, no sharp cut-off; inactive = mostly below about 43%; also: 0% is about no effect
CHX counter: counter-screen for Shiga toxin inhibitors: cycloheximide protein synthesis inhibition | cell reporter, cycloheximide protein synthesis inhibition counterscreen | max response, % | hit rate 12% among 300,000 | AID 2314; in the data active = max response mostly above about 13%, no sharp cut-off; inactive = mostly below about 14%; also: read at 38.3 µM for the half of the compounds with a filed dose; 0% is about no effect
SARS PLP yeast: SARS-CoV PLP inhibition in yeast. Potency, µM (series often up to 32.9 µM), for inactives: top-dose activity, positive = growth rescue, usual class: activators. hit rate 0.19% among 330,000. S. cerevisiae expressing SARS-CoV PLpro, growth rescue; calls by dose curve; also: potency is read from the fitted curve at half-maximal effect; 0% is about no effect; nearly all actives have a fitted effect of over 55% in size
Pf growth 48h: P. falciparum growth inhibition at 48 hours (one generation); AID 504832; hit rate 5.9% among 310,000; Potency, µM (titrated, usually from 28.7 µM), inactives show at the top dose activity change, negative = inhibition, hits mostly inhibitors; P. falciparum luciferase growth in erythrocytes, 48 h; also: potency is read from the fitted curve at half-maximal effect; % is scaled to controls: 0 for no effect and ±100 for the full control effect
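A one-generation exposure of luciferase-tagged malaria parasites in RPMI 1640/Albumax erythrocyte culture, 37 C and 5% CO2. Inhibition is inferred from decreased luminescence after adding detection reagent.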
* marks the source's active call; other numbers are inactive results; i = inactive; ? = inconclusive; / = no result given; + = active, no number; ! = repeats disagree; [ ] = remark or other dose. Sampled rows, rich in hits. Any-hit rate of the full collection: about 21%. Unless noted, calls follow the shape of the dose curve; as a rule, active = well fitted inhibition curve with a large enough effect; inconclusive = small, poorly fitted or top-dose-only effect, or another doubt; inactive = no such curve, though single readings can be large or run the other way.

SMILES	NS1 function inh	Pf growth 96h	Shiga toxin inh	CHX counter	SARS PLP yeast	Pf growth 48h
CC1(C)CC(=O)C(C=Nc2ccc3[nH]ncc3c2)=C(O)C1	16.8%	10.4µM*	32.8*	37.4*	-4.6%	4.6%
O=C(CN(Cc1ccco1)S(=O)(=O)c1ccccc1)N/N=C/c1cccc(O)c1	-20.8%	-23.3%	48.1*	-2.8	2.2%	-29.1%
COc1cccc(NC(=O)c2ccccc2-c2nc(-c3cccc(C)c3)no2)c1	10.0%	/	25.9	12.5	-16.3%	?
O=C(CSc1ccc(Cl)cc1)Nc1ccccc1Oc1ccccc1	1.2%	?	-47.2	-2.8	14.5%	?
Cc1cccc(-n2ccnc2SCC(=O)Nc2cccc(S(=O)(=O)NC3=NCCC3)c2)c1C	/	-21.2%	/	/	-2.1%	10.4µM*
Cc1cc(C)c(S(=O)(=O)c2ccccc2)c(N2CCOCC2)n1	/	-7.3%	-9.8	-3.6	-2.4%	?
CC(Sc1nnc(C2CC2)n1Cc1ccccc1)C(=O)N1CCNC1=O (stereo not given)	/	-3.5%	/	/	-3.7%	8.2%
C/C(=N\Nc1nc(C)cc(-c2ccccc2)n1)c1ccc(C)o1	13.9%	1.04µM*	7.5	7.7	14.4%	13.1µM*
Cc1cccc(/C=C/C(=O)c2ccc(NC3=NCCCS3)cc2)c1	-29.4%	33.7%	23.7	26.4*	-9.3%	17.5%
Cc1nn(C)c(C(=O)NNC(=S)NC2CCCCC2)c1Br	-2.7%	5.22µM*	60.7*	45.2*	0.4%	81.9%
O=C(c1cc(-c2ccncc2)nc2ccc(Cl)cc12)N1CCN(C(=O)C2CCCO2)CC1 (stereo not given)	-5.0%	6.8%	-8.3	-2.8	-9.6%	-16.3%
CC1=NN(C(N)=S)C(=O)C1N=Nc1ccccc1Cl (stereo not given)	-134.1%	283.1%	/	18.3*	-7.5%	?
COc1cc(-c2nc3ccc(C)cn3c2NCc2ccccc2)ccc1SC1CCCCC1	/	4.65µM*	/	/	-9.3%	?
COCCn1c(-c2ccccc2)nc2c(c(=O)c3ccccc3n2C)c1=O	1.8%	14.7µM*	12.8	1.1	-1.3%	?
O=C(C/C=N/OCc1ccc(Cl)cc1)c1cnc(-c2ccccc2)s1	6.9%	41.5%	30.8	-2.5	-9.7%	-0.1%
COCC(C)NC(=O)c1cc(S(=O)(=O)N2CCCCC2)ccc1N1CCOCC1 (stereo not given)	1.8%	5.2%	-4.4	-2.0	4.5%	-6.0%
COC(=O)c1c(NC(=O)CN2CCC(C(N)=O)CC2)c2c(C)cccc2n1C	?	-10.3%	-12.6	-4.1	1.8%	/
COc1ccc(C(=O)O)cc1S(=O)(=O)Nc1ccccc1C(=O)NCc1ccc2c(c1)OCO2	/	-4.0%	/	/	1.3%	-3.9%
CCC1(C)Cc2c(sc3nnn(Cc4ccccc4Cl)c(=O)c23)CO1 (stereo not given)	5.3%	?	-13.4	5.6	-21.1%	?
Cc1ccc(-c2noc(C3CCN(S(C)(=O)=O)CC3)n2)o1	-7.4%	-28.2%	80.4*	19.9*	5.1%	84.2%
CC(C)c1ccc(/C=N/NC(=O)c2nnn(-c3nonc3N)c2CSC2=NCCS2)cc1	11.4%	?	9.8	-3.2	-20.5%	?
Cc1ccn(CCC(=O)Nc2ccc(-c3ccno3)cc2)n1	-6.0%	?	13.7	21.1	-1.5%	6.5%
CCc1nc(SCC(=O)N2CCC(C)CC2)c2c(=O)n(C)c(=O)n(C)c2n1	-39.4%	?	-3.3	-1.6	8.0%	?
COc1ccccc1-n1c(SCC(=O)Nc2ccc3c(c2)OCO3)nc2c(c1=O)SCC2	?	0.7%	7.2	0.3	?	?
c1ccc(CSc2ccc(-c3cccs3)nn2)nc1	/	?	50.9*	43.7*	2.4%	200.2%
SMILES	NS1 function inh	Pf growth 96h	Shiga toxin inh	CHX counter	SARS PLP yeast	Pf growth 48h
CCOC(=O)C1=NS(=O)(=O)NC(C)=C1	/	/	/	/	22.3%	/
COc1cc(COc2ccc3c(C)c(CC(=O)O)c(=O)oc3c2C)cc(OC)c1OC	13.0%	?	-3.7	-5.1	-0.6%	-9.0%[0.00184 µM]
CCc1ccc(NS(=O)(=O)c2ccc3[nH]cc(C(=O)N(C)Cc4ccco4)c(=O)c3c2)cc1	7.0%	-29.0%	-12.8	-4.1	2.5%	-18.8%
CCCCC(=NCCc1c(C)[nH]c2ccccc12)C1=C(O)CC(c2ccccc2)CC1=O (stereo not given)	/	?	16.2	-1.4	-2.5%	9.28µM*
Cc1ccc2nc(-c3ccc(N)cc3)sc2c1	-3.5%	i	10.9	29.8*	-2.1%	0.0%
Sc1ccc2ccccc2c1CNCc1ccccc1	-0.3%	/	/	/	/	/
Cc1cccc(NC(=O)c2ccc([N+](=O)[O-])cc2Cl)n1	-4.8%	?	-7.9	7.1	-10.0%	35.5%
COc1ccc(C(=O)N/N=C/C(Br)=C/c2ccccc2)cc1	-11.2%	-20.1%	60.0*	31.3*	-37.3%	?
COc1ccc(CC(=O)NCC2CCCN(Cc3cc(OC)cc(OC)c3)C2)cc1 (stereo not given)	-4.4%	?	-25.8	-1.1	2.3%	0.0%
Cc1nc(NC(=O)c2ccccc2)sc1-c1csc(Nc2cccc(F)c2)n1	-2.2%	4.65µM*	61.8	13.4*	-8.4%	?
C=CCc1ccc(OCC(O)CN2CCc3ccccc3C2)c(OC)c1 (stereo not given)	-13.8%	?	-5.8	-2.6	-8.9%	?
OCCn1c(CSc2nnc(-c3ccco3)n2-c2ccccc2)nc2ccc(Cl)cc21	-0.6%	/	-8.5	-1.2	-0.9%	11.7µM*
S=C(Nc1cc(Cl)cc(Cl)c1)N1CCCC1	-0.4%	2.6%	-5.5	-3.1	?	0.9%
O=C(NC1CCCCC1)C(=S)N1CCOCC1	5.0%	-15.9%	-10.0	-5.8	-0.9%	37.2%
Cc1ccc(-c2cn3c(n2)SCC3)cc1	/	14.1%	141.2*	43.1*	-3.8%	230.4%
CC(=O)Nc1ccc(Nc2nnc(-c3ccc(C)c(S(=O)(=O)NCC4CCCO4)c3)c3ccccc23)cc1 (stereo not given)	-34.2%	1.17µM*	-10.6	-1.9	1.4%	1.04µM*
Cc1cc(C(=O)NC2=NCCS2)c2ccccc2n1	/	1.3%	29.8	7.2	-1.3%	-8.6%
Cc1ccc(C)c(COC(=O)c2cc(S(=O)(=O)N3CCCCC3)ccc2N2CCOCC2)c1	/	?	/	/	-1.7%	14.7µM*
COc1ccc(C(=O)Cn2nnc(-c3cccs3)n2)cc1	-15.0%	/	90.7*	63.3*	-13.1%	133.8%
COc1cc(NS(C)(=O)=O)ccc1Nc1c2ccccc2nc2ccccc12	-44.2%	0.928µM*	/	/	/	1.04µM*
COc1cc(CCC(=O)NNC(=O)c2ccc(C)cc2)cc(OC)c1OC	/	6.7%	5.2	8.6	2.2%	5.7%
Cc1noc(C)c1S(=O)(=O)N1CCN(c2ccccc2Cl)CC1	/	14.7µM*	/	/	-0.1%	?

Compound activity as filed in PubChem BioAssay.
